Screening data as filed in PubChem.
Compounds with a hit are over-represented: about 7% of the library has one in this group of screens.
USP30 block: blocks human USP30 ubiquitin-rhodamine cleavage; AID 1645860; hit rate 5.3% among 47,000; purified USP30, Ub-rhodamine cleavage fluorescence; inhibition, % at 25 µM; Q70CQ3
USP28 block: inhibitors of human USP28 deubiquitinase; Q96RU2; purified USP28, Ub-rhodamine cleavage fluorescence, 30 min; inhibition, % at 25 µM; hit rate 3% among 47,000
Numbers without * were called inactive; i = inactive. No stated cut-off is given here; in the data, active means inhibition above about 30%; inactive means the rest.

SMILES	USP30 block	USP28 block
COc1ccc(Cl)cc1NC(=O)NC1CC(=O)N(c2cccc(F)c2)C1 (stereo not given)	16.0	9.9
COc1ccc(CCNC(=O)Cn2c(=O)n(CCCCC(=O)NCc3ccc4c(c3)OCO4)c(=O)c3ccccc32)cc1OC	21.5	-0.2
Cc1nc2ccc(NC(=O)COc3ccccc3[N+](=O)[O-])cc2s1	57.2*	6.4
COc1ccc(NC(=O)c2nnn(-c3ccccc3C)c2C)cc1OC	-16.2	72.2*
Cc1ccc(Cl)cc1NC(=O)c1ccn(COc2ccccc2F)n1	-0.2	34.9*
Cc1cc(=O)oc2cc(OC(=O)C3CCN(C(=O)c4ccc(Cl)cc4)CC3)ccc12	49.9*	5.3
O=C(Nc1ccc2c(c1)OCCO2)c1cc(CN2CCOCC2)on1	8.7	52.9*
COc1cccc(Cn2nc3n(CC(C)C)c(=O)c4ccc(C(=O)NC(C)C)cc4n3c2=O)c1	30.3*	3.8
O=C(NC1CCCCC1)C(c1ccc(F)cc1)N(Cc1ccc2c(c1)OCO2)C(=O)C1CCN(S(=O)(=O)c2ccc3c(c2)OCCO3)CC1 (stereo not given)	22.5	9.4
O=C(Nc1ccc2nccnc2c1)c1cccc(C(F)(F)F)c1	75.8*	31.6*
Cn1c(=O)c(C(=O)N2CCN(C3CCCCC3)CC2)nc2cccnc21	-54.2	-13.9
O=C(/C=C/c1ccc(Br)cc1)Nc1cnc2ccccc2c1	-0.9	-2.8
O=c1ccc(-c2noc(Cc3c(F)cccc3Cl)n2)c[nH]1	26.6	93.1*
CCc1nnc(NC(=O)Cn2ncc3ccccc32)s1	0.0	15.0
O=C(NCc1ccc2c(c1)OCO2)c1cc2ccccc2s1	29.5	41.5*
Cn1c(SCC(=O)NCc2ccccc2)nnc1-c1cc2ccccc2o1	-22.2	0.0
Nc1ccccc1-c1nnc(SCC(=O)c2ccccc2)o1	32.7*	15.0
O=C(NCc1cc(-c2ccc(Cl)cc2)on1)C1CC1	-310.0	2.3
CC(OC(=O)c1ccc2ncsc2c1)C(=O)Nc1ccc2c(c1)OCO2 (stereo not given)	3.6	-3.5
O=C(CSc1nnc(-c2cc3ccccc3[nH]2)o1)Nc1cccc(F)c1	-84.7	-20.8
COc1ccc(S(=O)(=O)NCCc2nnc3ccc(SCC(=O)Nc4ccc(OC)cc4OC)nn23)cc1	4.3	-5.2
O=C(Cn1c(COc2ccccc2)nc2ccccc21)Nc1cc(Cl)ccc1Cl	0.1	6.3
Fc1cc(Oc2ncccn2)ccc1-c1ccccc1	10.3	11.0
Cc1cc(NC(=O)Cn2c(=O)n(-c3ccc(CC(=O)NC4CCCC4)cc3)c(=O)c3ccccc32)n[nH]1	8.5	6.0
Cc1ccc(-n2cc(C(=O)NCc3ccccn3)nn2)cc1C	18.0	11.9
SMILES	USP30 block	USP28 block
COc1ccccc1CC(=O)Nc1cnc(-c2ccc(F)cc2)nc1	7.0	2.7
O=C(CN1C(=O)c2ccccc2OC(c2ccccc2)C1=O)c1ccc([N+](=O)[O-])cc1 (stereo not given)	24.5	8.4
Cc1ccccc1-c1nc(-c2ccc3c(c2)ncn3CCC(=O)N2CCOCC2)no1	1.3	-10.2
Cc1nc2ccc(NC(=O)c3ccccc3OCC(=O)Nc3ccccc3F)cc2s1	i	-207.5
CC(C)c1cc(NCc2ccccc2F)n2nc(-c3cccnc3)nc2n1	22.0	9.5
O=C(CC1CCCCC1)N1CCCC(c2nn(CCOc3ccccc3)c3nccnc23)C1 (stereo not given)	34.6*	22.7
Cc1sc(NC(=O)Cc2c[nH]c3ccccc23)nc1-c1ccccc1	-98.1	-13.1
O=C(CSc1nc2ccccc2n1S(=O)(=O)c1ccc(Br)cc1)Nc1ccc(Br)cc1F	0.0	26.6
Cc1ccc(-c2cn(CC(=O)NCc3cccc(F)c3)c(=O)o2)cc1	55.7*	27.9
Cn1cc(CC(=O)NC2CC2)c2cccnc21	29.6	14.2
COCC1CN(C(=O)Cc2ccc(OC)cc2)Cc2ccnn2C1 (stereo not given)	-5.3	4.4
O=C(Cn1cnc2ccccc2c1=O)NC(c1ccccc1)c1ccccc1	33.0*	13.8
Cc1ccc(C(=O)NC(C)c2nc3ccccc3n2CC(=O)N2CCc3ccccc32)cc1 (stereo not given)	63.4*	25.5
Cc1ccc(CNC(=O)[C@H](C)N2C(=O)N3CCc4c([nH]c5ccccc45)[C@@]3(C)C2=O)cc1	-4.0	-19.8
Cc1noc(-c2cc(=O)n(CC(=O)Nc3ccc(F)cc3F)c3ccccc23)n1	15.4	3.9
COc1ccc(C(C(=O)NC2CCCCC2)N(Cc2ccccc2Cl)C(=O)c2ccco2)cc1OC (stereo not given)	-127.9	-35.5
COc1cccc(NC(=O)c2ccc(-c3csc(C)n3)cc2)c1	7.4	59.8*
O=C(NC1CCOCC1)N1CC[C@@H]2CN(C(=O)c3ccccc3)[C@@H]2C1	24.8	4.9
COc1cccc(C(=O)Nc2ccc3c(c2)N(C(C)=O)CCC3)c1	-47.5	-0.1
O=C(NCc1ccccc1Cl)c1ccc(-c2nnc(-c3ccccc3)o2)cc1	35.9*	8.2
O=C(c1cc(-c2cccnc2)n[nH]1)N1CCN(c2ccccc2F)CC1	28.4	9.9
O=C(c1ccccc1)N1CC[C@@H]2CN(C(=O)C3CCCCC3)[C@@H]2C1	-9.6	-9.2
Cc1ccc(C(=O)N2CC[C@@H]3[C@H](C2)CN3C(=O)c2ccccc2)cc1	30.2*	17.1
Cc1ccc(Cl)cc1-n1nnc(C(=O)Nc2ccccc2)c1C	20.5	24.6
CCc1cc(C(=O)N2CCC(O)(Cn3ccc4ccncc43)CC2)no1	-17.6	5.9
SMILES	USP30 block	USP28 block
COc1ccc(CCNC(=O)CN2CCN(Cc3ccccc3F)C2=O)cc1OC	17.6	6.1
O=C(Nc1cc(S(=O)(=O)Nc2ccc(Cl)cc2)ccc1O)c1cc2c(s1)CCC2	20.3	5.1
O=C(Nc1ccc2sccc2c1)c1ccc(F)cc1	57.7*	9.6
Cc1cccc(-c2c3c(=O)n(C)c(=O)n(C)c3cn2CCc2ccccc2)c1	-31.1	-5.7
O=C(c1cnco1)N1CCCC(c2ncc(Cc3ccc(Cl)cc3)o2)C1 (stereo not given)	-3.1	-13.0
CCC(CC)CNC(=O)c1ncn2c1CN(CC1CC1)S(=O)(=O)c1ccccc1-2	6.1	1.5
O=C(Nc1nnc(CCc2ccccc2)s1)C(=O)c1c[nH]c2ccccc12	35.2*	10.7
Cc1cccc(N2C(=O)/C(=C\c3ccc(N4CCOCC4)s3)c3ccccc3C2=O)c1	-50.1	-10.0
O=C(COc1nc2ccccc2nc1N1CCOCC1)Nc1ccc(F)cc1	38.4*	7.0
O=C(Nc1cccc(F)c1)c1cc(-c2ccncc2)n(-c2ccc(F)cc2)n1	15.4	1.8
Cc1cc(C(=O)N2CCC3(CC2)CNS(=O)(=O)c2ccccc2OC3)n[nH]1	15.0	17.5
O=C(/C=C/c1ccc(OCc2c(F)cccc2Cl)cc1)NC1CCCC1	15.0	0.6
Cc1ccc(Nc2nc(Nc3cccc(Cl)c3)nc3nccnc23)cc1	i	-209.5
Cc1ccc(S(=O)(=O)Nc2cccc(-c3nc4cccnc4s3)c2)cc1C	47.4*	16.6
COc1cccc(Nc2nc(NCCc3ccccc3)nc3c2cnn3C)c1	-35.9	-5.1
